# High-throughput results as filed in PubChem BioAssay.
# Compounds with a hit are over-represented: about 10% of the library has one in this group of screens.
# G9a inh = inhibitors of human histone lysine methyltransferase G9a. Q96KQ7. G9a H3K9 monomethylation, AlphaScreen, 2 h. Potency, µM (titrated, usually from 102 µM), without a hit: top-dose activity, negative = inhibition, hits mostly inhibitors. hit rate 8.8% among 350,000. AID 504332; further: potency means the concentration at half of the fitted maximal effect; nearly all actives have a fitted effect of over 75% in size
# Target sequence (Q96KQ7 913-1193 limits assumed): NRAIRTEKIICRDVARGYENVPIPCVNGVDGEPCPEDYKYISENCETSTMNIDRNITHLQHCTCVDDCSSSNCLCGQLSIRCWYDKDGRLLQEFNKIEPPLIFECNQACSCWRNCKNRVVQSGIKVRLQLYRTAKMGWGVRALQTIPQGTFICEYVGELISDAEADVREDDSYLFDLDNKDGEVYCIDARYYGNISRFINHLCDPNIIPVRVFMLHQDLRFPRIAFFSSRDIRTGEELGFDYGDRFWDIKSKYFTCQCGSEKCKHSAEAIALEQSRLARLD
#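 Quantitative HTS format: methyltransferase activity on a biotin-tagged H3K9 peptide is measured by AlphaScreen, using a rabbit anti-monomethyl-H3K9 antibody with streptavidin donor and anti-IgG acceptor beads. Final levels are 20 nM enzyme, 500 nM peptide, 20 uM SAM; 2 h RT.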
# PLK1 PBD inh = blocks phosphopeptide binding to human PLK1 polo-box domain | Plk1 PBD binding of FITC phosphopeptide, fluorescence polarization | Potency, µM, without a hit: max response, negative = inhibition, usual class: inhibitors | hit rate 2.8% among 360,000; further: potency means the concentration at half of the fitted maximal effect; series mostly up to about 57 µM; nearly all actives have a fitted effect of over 65% in size
# VDR inhibitor = vitamin D3 receptor (human) inhibition. P11473. VDR-SRC2-3 peptide fluorescence polarization, 2 h. Potency, µM, inactives show max response, negative = inhibition, most hits filed as inhibitors. hit rate 0.93% among 400,000; further: potency means the concentration at half of the fitted maximal effect
# Target sequence (P11473 whole entry, looked up): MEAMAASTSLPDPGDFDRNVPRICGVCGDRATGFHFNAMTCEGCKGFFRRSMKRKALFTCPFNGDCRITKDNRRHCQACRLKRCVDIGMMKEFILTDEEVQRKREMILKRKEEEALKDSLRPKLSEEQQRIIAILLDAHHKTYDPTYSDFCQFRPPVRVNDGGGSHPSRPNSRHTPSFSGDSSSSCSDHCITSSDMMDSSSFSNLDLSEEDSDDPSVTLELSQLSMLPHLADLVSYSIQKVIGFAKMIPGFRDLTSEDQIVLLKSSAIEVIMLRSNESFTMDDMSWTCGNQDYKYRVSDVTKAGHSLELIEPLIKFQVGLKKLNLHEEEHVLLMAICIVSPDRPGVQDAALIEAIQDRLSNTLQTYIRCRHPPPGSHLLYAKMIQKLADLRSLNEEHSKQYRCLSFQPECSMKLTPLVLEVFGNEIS
#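 FP read-out; VDR + SRC2-3 coactivator peptide; 23 nl compound by pintool; 2 h RT incubation; reagents held at 4 deg C, protected from light.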
# CCT chaperon mod = changes cytosolic chaperonin activity | purified chaperonin ATPase assay, HTRF ADP detection, 30 min | activity change, % (test concentration not listed), hits read low | hit rate 0.3% among 360,000; in the data active means activity change below about -30%
#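 Enzyme 40 or 20 nM (batch-dependent) in Tris pH 7.4/KCl/MgCl2/DTT; cpd 76 uM single point; ATP 10 uM; 30 min 37 °C; Transcreener ADP HTRF detection, 30 min RT; ratio 665/615.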
# Sfp inh = Sfp phosphopantetheinyl transferase inhibition; AID 1490; hit rate 3.5% among 310,000; Biochemical Sfp PPTase activity, qHTS; Potency, µM, for inactives: largest response in the series, negative = inhibition, hits mostly inhibitors;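 further: the enzyme is Sfp with the accession as filed and its product quenches rhodamine fluorescence; potency means the concentration at half of the fitted maximal effect; 0% = enzyme reaction without inhibitor and -100% = no enzyme wells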
#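 Compounds were incubated with enzyme (final 15 nM) for 15 min at room temperature before substrate addition started the reaction. Fluorescence at 525 nm excitation, 598 nm emission was recorded immediately and after 30 minutes.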
# MmCpn inh = blocks the Methanococcus maripaludis chaperonin Mm-Cpn | purified Mm-Cpn ATPase, ADP Transcreener TR-FRET | Potency, µM (doses to about 76.9 µM), without a hit: at the highest dose activity, negative = inhibition, most hits filed as inhibitors | hit rate 0.031% among 330,000 | AID 504842; further: potency means the concentration at half of the fitted maximal effect; nearly all actives have a fitted effect of over 80% in size
#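 Inhibition of chaperonin ATP hydrolysis is measured as reduced ADP production, detected by competitive TR-FRET in which signal falls with ADP. Final enzyme 25 nM and ATP 10 uM, reacted 30 min at 37°C.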
# Numbers without * were called inactive; ? = inconclusive; . = no result shown; [ ] = another dose, or the depositor's remark. Unless noted, the call rests on the fitted dose curve; in most records, active means well fitted curve in the direction sought with a large enough effect; inconclusive means small, poorly fitted or top-dose-only effect, or another doubt; inactive means no such curve, though single readings can be large; an effect the other way counts as inactive or inconclusive. Unless noted, on the % scale 0 is the no-effect control and ±100 the full control effect.
SMILES,G9a inh,PLK1 PBD inh,VDR inhibitor,CCT chaperon mod,Sfp inh,MmCpn inh
Cc1ccccc1C1c2[nH]c3ccccc3c2CCN1Cc1cccn1-c1ncccn1 (configuration not stated),50.1µM*,2.8%,3.0%,1.4,-3.3%,-4.9%
COc1cc(/C=C2\SC(=S)N(CCC(=O)N3CCN(C)CC3)C2=O)cc(OC)c1OC,50.1µM*,-6.4%,-1.8%,-0.8,-16.7%,-4.3%
Cc1ccc(CN(C(=O)COc2cccc([N+](=O)[O-])c2)c2ccccn2)cc1,3.2%[59 µM],.,12.8%,.,.,.
COC(=O)c1sc2c(c1C)c(=O)n(-c1ccccc1)c(=O)n2CC(=O)Nc1cccc(C)c1,4.6%[59 µM],.,5.4%,.,.,.
O=C(CSCc1ccccc1)Nc1cc([N+](=O)[O-])ccc1F,31.6µM*,?,-18.1%,1.2,-6.4%,0.6%
NC(=O)c1cc([N+](=O)[O-])ccc1N1CCN(Cc2ccccc2)CC1,.,-21.9%,2.7%,-1.9,2.5%,0.6%
CCOC(=O)C1CCN(C(=O)c2ccc(NC(=O)c3nsc4ccccc34)cc2)CC1,-2.0%[59 µM],.,-12.0%,.,.,.
O=C(CN1CCN(c2ccc(O)cc2)CC1)Nc1cc(S(=O)(=O)N2CCCCC2)ccc1Cl,7.94µM*,0.9%,-5.9%,-0.3,56.2µM*,1.4%
COc1ccc(-c2nc3cccc(C)n3c2Nc2ccc(C)cc2)cc1,.,.,-8.9%,.,.,.
Cc1ccc(CN(C)C(=O)CCc2nc3sc4c(c3c(=O)[nH]2)CCCC4)o1,.,-22.4%,?,-1.8,50.1µM*,-4.8%
Cc1cccc(C(=O)OCC(=O)Nc2ccc(N3CCCCC3)cc2)c1O,?,-6.5%,-11.2%,-1.3,2.9%,-4.1%
CCOc1ccccc1NC(=O)N(Cc1ccc(C)o1)C1CCN(C(C)=O)CC1,-7.5%[59 µM],.,16.7%,.,.,.
O=C(/C=C/c1ccco1)N(Cc1cccc(F)c1)C1CCS(=O)(=O)C1 (configuration not stated),39.8µM*,-25.9%,10.9%,-3.8,?,-3.1%
Cc1cccc(C(=O)NCC(=O)NCC(c2cccs2)N2CCOCC2)c1 (configuration not stated),-1.0%[0.501 µM],-7.9%,10.0%,-0.1,.,0.8%
CCn1c(SCC(=O)c2cc(C)ccc2C)nc2cc(S(=O)(=O)N3CCOCC3)ccc21,25.1µM*,-3.8%,-10.2%,-2.7,15.0%,-7.3%
Cc1ccc2c(CC(=O)N3CCN(c4cccc(Cl)c4)CC3)coc2c1C,-44.5%[59 µM],.,13.8%,.,.,.
Cn1cccc1C(=O)N1CCC2(CC1)CN(C(c1ccccc1)c1ccccc1)C2,-3.6%[12.7 µM],.,-6.3%,.,3.9%,.
CN1CCN(C(=O)CCN2C(=O)/C(=C\c3ccc(Cl)cc3Cl)SC2=S)CC1,.,42.3µM*,1.7%,-4.7,1.7%,2.3%
NS(=O)(=O)c1ccc(NC(=S)NNC(=O)c2ccc(Br)o2)cc1,8.91µM*,-8.3%,6.7%,-3.8,25.4%,-0.6%
Cc1ccc(S(=O)(=O)N2CCCc3cc(NC(=O)c4ccc(C(C)(C)C)cc4)ccc32)cc1,8.0%[59 µM],.,12.1%,.,.,.
COc1ccc(C2CC(=O)c3c([nH]c(C(=O)OC4CCCCCC4)c3C)C2)cc1OC (configuration not stated),6.0%[59 µM],.,-13.0%,.,.,.
CC/C(=C\C(=O)c1cccnc1)Nc1ccc(C)c(C)c1,39.8µM*,-8.2%,-16.6%,-2.9,0.4%,-0.5%
Cc1ccc(CN2CCN(/N=C/c3cccn3C)CC2)c(C)c1,25.1µM*,-9.8%,-8.8%,2.7,-5.8%,-2.2%
CC(C)(C)c1ccc(-c2nc(NC(=O)CSc3ncnc4sc5c(c34)CCCC5)ns2)cc1,-0.7%[59 µM],.,6.9%,.,.,.
CCOC(=O)CSc1nc(N)nc(C)c1Cl,.,29.9µM*,?,-1.0,-1.9%,-0.7%
SMILES,G9a inh,PLK1 PBD inh,VDR inhibitor,CCT chaperon mod,Sfp inh,MmCpn inh
O=C(CC1OC(=O)c2ccccc21)Nc1ccc(Cl)c(S(=O)(=O)N2CCCCC2)c1 (configuration not stated),14.1µM*,-7.2%,-9.6%,-0.6,.,2.2%
CCCC(=O)OCc1cnc(C)c2oc(=O)c(C(=O)Nc3ccc(F)cc3C)cc12,1.1%[59 µM],.,1.2%,.,.,.
CCNc1c(C(=O)O)ccc2c1C(=O)c1ccccc1C2=O,?,-7.8%,-1.1%,-0.4,-2.4%,-2.6%
CCOc1ccc(C(=O)NCC(c2ccc3c(c2)OCO3)N2CCN(C)CC2)cc1 (configuration not stated),7.2%[59 µM],.,12.0%,.,.,.
CCc1nnc2c3ccccc3nc(N3CCN(c4cc(Cl)ccc4C)CC3)n12,-27.0%[59 µM],.,3.4%,.,.,.
O=C1CCCN2N=C(SCC(=O)Nc3ccc([N+](=O)[O-])cc3)SC2=N1,11.9%,37.7µM*,?,-3.6,0.0%,-2.1%
CC1(C)CC(=O)C(=Cc2cn(-c3ccccc3)nc2-c2ccc(Cl)cc2)C(=O)C1,3.5%[0.501 µM],1.19µM*,?,-1.8,89.1µM*,2.4%
CCOc1ccc(CCn2c3c(c(=O)[nH]c2=O)C(NC(=O)c2ccccc2)(C(F)(F)F)C(=O)N3)cc1OCC (configuration not stated),1.9%[59 µM],.,-4.8%,.,.,.
C/C(=N\NC(=O)c1cccc(S(=O)(=O)N2CCCC2)c1)c1cccs1,31.0%,26.7µM*,-17.9%,-3.2,18.8%,0.2%
COc1ccc(-c2ccc(CCC(=O)O)o2)cc1,28.2µM*,-25.4%,?,1.1,14.1µM*,1.0%
N#CCCN(C(=O)c1ccc2c(=O)n3c(nc2c1)CCCCC3)c1ccccc1,16.8%,23.8µM*,-8.4%,-0.6,22.1%,0.8%
Cc1cc(C)c2[nH]c(=O)c(C(c3nnnn3Cc3ccc4c(c3)OCO4)N3CCCCC3)cc2c1 (configuration not stated),?,-13.1%,1.7%,0.6,-9.9%,-0.1%
COc1cccc(CNC(=O)c2cc3c(=O)n(C)c4ccccc4c3n2C)c1,-7.7%[59 µM],.,1.2%,.,.,.
CC1=C(c2ccc(C)c(C)c2)S(=O)(=O)N=C1N1CCC(C(=O)NCCc2ccc(Cl)cc2)CC1,24.6%[59 µM],.,-3.0%,.,.,.
CO/N=C\CC(=O)Nc1ccc(F)cc1,6.5%[12.7 µM],5.7%,-10.4%,-4.1,9.8%,-1.4%
NC(=O)C(c1ccccc1)(c1ccccc1)[C@@H]1CCN(CCc2ccc3c(c2)CCO3)C1,-35.4%[12.7 µM],.,1.9%,.,16.6%,.
O=C(O)c1ccc(/C=N/N2CCN(C3c4ccccc4-c4ccccc43)CC2)cc1,.,?,-14.1%,-9.6,?,0.2%
COc1ccc(CNC(=O)C(CC(C)C)NS(=O)(=O)c2ccc3c(c2)oc(=O)n3C)cc1 (configuration not stated),-25.1%[59 µM],.,2.9%,.,.,.
Cc1ccccc1CN1[C@@H](CC2CCCCC2)COCCS1(=O)=O,4.5%,26.7µM*,?,-2.3,7.2%,0.3%
N#C/C(=C/c1ccco1)C(N)=S,.,-22.0%,11.8%,1.0,10µM*,-6.1%
Cc1cc(C)c2[nH]c(C(=O)Nc3ccc(F)cc3Br)cc2c1,50.1µM*,-21.3%,-9.7%,-1.1,-15.3%,-17.9%
c1ccc2c(c1)Nc1cc3ccccc3cc1S2,39.8µM*,-14.6%,5.8%,-1.0,5.8%,-2.9%
N/C(=N\N=C/c1ccc(F)cc1)N/N=C\c1ccc(F)cc1,50.1µM*,-5.2%,-1.7%,-3.4,-7.4%,1.2%
